An excerpt weighted towards active compounds, which were near 3.8% of everything screened.
Mdm2 MdmX PPI = human Mdm2/MdmX binding inhibition | SaOS-2 split-luciferase Mdm2/MdmX complementation, luminescence | inhibition, % at 8 µM | 330,000 tested, 3% active;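 active means inhibition of at least 50% at 8 µM in the primary screen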
Jurkat NFkB inh = lowers PMA/ionomycin-induced NF-kB signal in Jurkat cells | PMA/ionomycin-induced NF-kB luciferase reporter, luminescence | 330,000 tested, 0.53% active | inhibition, % at 4 µM; in the data active means inhibition above about 50%
697 NFkB inh = lowers PMA/ionomycin-induced NF-kB signal in 697 B cells. 697 B-cell NF-kB luciferase reporter, 16 h. 330,000 tested, 0.33% active. AID 435022. inhibition, % at 4 µM; in the data active means inhibition above about 35%
Beta cell apopt = blocks beta cell apoptosis. protection from apoptosis, % (concentration not given with the values). INS-1E cytokine-induced death, ATP luminescence, 48 h; percent of positive-control rescue, neutral wells zero. 300,000 tested, 0.8% active;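 active means Every replicate reaches about 75%, or at least half do and their mean reaches it too, limit read from the data; inconclusive means At least half of replicates reach the limit but their mean does not; inactive means Under half of replicates reach the limit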;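 further: 0% = cytokine-treated negative control wells and 100% = positive control rescue; higher means more ATP so stronger rescue from cytokine killing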
A1 inh = inhibitors of the anti-apoptotic protein A1, read as caspase activation; MEF A1-2A-BIM cells, Caspase-Glo 3/7 luminescence, 3 h; percent of clofoctol response, vehicle zero; caspase activation, % (test concentration not listed); 330,000 tested, 0.066% active; AID 2462;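 active means over half of replicate activation scores above 10%, or exactly half above 10 with the replicate mean above 10; inconclusive means replicate mean below 10 yet half the replicates above 10; inactive means over half of replicates below 10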
NTR1 ag = NTR1 (human) agonism. NTR1-U2OS beta-arrestin-GFP spot imaging, agonist mode. activation, % at 20 µM. 330,000 tested, 0.17% active;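 active means activation at or above 40% of the spot to cytoplasm intensity ratio, with at least 20 cells analyzed; inconclusive means wells under 20 cells, flagged as cytotoxic or low count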;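 further: 0% = DMSO without peptide and 100% = 100 nM NTR1 peptide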
Target sequence (P30989 whole entry, looked up): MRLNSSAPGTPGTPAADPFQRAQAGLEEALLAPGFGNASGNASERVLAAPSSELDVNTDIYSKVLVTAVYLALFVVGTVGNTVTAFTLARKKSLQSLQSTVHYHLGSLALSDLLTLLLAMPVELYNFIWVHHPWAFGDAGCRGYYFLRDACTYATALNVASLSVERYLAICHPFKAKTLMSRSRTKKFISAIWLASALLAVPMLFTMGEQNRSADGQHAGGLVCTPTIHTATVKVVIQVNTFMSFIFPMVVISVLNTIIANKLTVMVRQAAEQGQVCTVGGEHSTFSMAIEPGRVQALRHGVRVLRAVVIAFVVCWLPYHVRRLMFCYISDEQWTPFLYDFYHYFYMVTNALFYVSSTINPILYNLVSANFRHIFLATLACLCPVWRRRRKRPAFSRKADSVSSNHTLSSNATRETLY
Jurkat NFkB conf = inhibitors of the PMA/ionomycin-induced NF-kB reporter in Jurkat cells, retest; 2,700 tested, 27% active; shares compounds with Jurkat NFkB inh; Jurkat NF-kB luciferase, 16 h; AID 435020; inhibition, % at 4 µM;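 active means inhibition reaching about 45% at 4 µM in either replicate, limit read from the data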;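 further: plate controls were PMA/ionomycin stimulated DMSO wells for no effect and unstimulated DMSO wells for full effect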
697 NFkB conf = lowers PMA/ionomycin-induced NF-kB signal in 697 B cells. inhibition, % at 4 µM. AID 449746. shares compounds with 697 NFkB inh. 697 B-cell NF-kB luciferase, 16 h. 2,000 tested, 35% active; in the data active means inhibition mostly above about 28%, no sharp cut-off; inactive means mostly below about 22%
Mdm2 MdmX conf = human Mdm2/MdmX binding inhibition, confirmed; shares compounds with Mdm2 MdmX PPI; luminescent assay; inhibition, % at 8 µM; 10,000 tested, 55% active; in the data active means inhibition above about 40%
Full FLuc ctr = full-length luciferase inhibition in Mdm2/MdmX counter-screen | shares compounds with Mdm2 MdmX PPI | SaOS-2 full-length luciferase counterscreen, luminescence | inhibition, % at 8 µM | 6,200 tested, 77% active | AID 504607;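 active means mean inhibition at 8 µM reaching about 37%, which flags the compound as non-specific, limit read from the data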;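 further: p53-null SaOS-2 cells with luciferase driven by a doxycycline-inducible promoter; compound on cells about two nights before reading with doxycycline added after day one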
* = called active by the depositor; ? = inconclusive; . = not tested or not shown; ! = a repeat was not active.

SMILES	Mdm2 MdmX PPI	Jurkat NFkB inh	697 NFkB inh	Beta cell apopt	A1 inh	NTR1 ag	Jurkat NFkB conf	Mdm2 MdmX conf	Full FLuc ctr	others
CCOc1ccccc1CNS(=O)(=O)c1ccc(-c2cnc(C3CC3)o2)cc1	60.5*	57.5*	-58.5	.	.	5.8	55.0*	60.0*	83.6*
COc1cc(C)ccc1OC(C)C(=O)Nc1ccc(N2CCCCC2)cc1 (stereo not given)	23.9	1.2	-5.8	-1.1	0.6	5.5	.	.	.
Cc1cccc(C)c1NC(=O)C1CCCN1C(=O)Nc1cccc(F)c1 (stereo not given)	-29.1	-10.3	-12.4	1.2	-0.3	0.7	.	.	.
Cc1[nH]c2ccccc2c1CCN(Cc1cccnc1)C(=S)NC(C)(C)C	1.0	-12.0	9.4	-9.8	-0.4	-0.9	.	.	.
CC(C)Cc1cc(C(=O)Nc2cccc(O)c2)no1	-214.6	-202.7	14.0	2.0	-7.6	0.1	-112.5	.	.
COc1ccc(N(C(=O)c2ccccc2C)S(=O)(=O)c2cccs2)cc1	59.1*	66.5*	-1.0	13.1	-0.4	5.1	47.7	52.6*	104.8*
C#CC(=O)N(c1ccc(OC)cc1OC)C(C(=O)NC1CCCC1)c1cccs1 (stereo not given)	88.8*	90.0*	97.3*	64.1	1.5	3.8	66.6*	100.2*	51.2*	697 NFkB conf=103.6*
Cc1ccc(NC(=O)c2nc[nH]c2C(=O)N[C@@H](C)c2ccccc2)cc1	33.9	4.2	6.4	0.0	1.7	38.0	.	.	.
CCOC(=O)C(C)Oc1cccc2c(=O)n(CC(=O)NCc3ccc(F)cc3)ccc12 (stereo not given)	68.7*	73.0*	-8.0	19.2	1.5	2.2	48.2*	61.2*	88.2*
COc1ccccc1NC(=O)CN1C(=O)NC2(CCCc3ccccc32)C1=O (stereo not given)	-7.0	12.3	10.5	.	.	-1.5	.	.	.
C#CC[N+]1(CC#Cc2ccccc2)CCCC1	6.6	-12.5	6.3	-2.2	0.3	-0.6	.	.	.
CCOc1ccc(-c2nc(-c3ccccc3C)no2)cc1	-222.8	-167.3	-266.6	12.2	-7.0	5.2	-124.3	.	.	697 NFkB conf=-302.4
O=C1C2C3C=CC(C3)C2C(=O)N1c1ccc(-c2nc3ccccc3o2)cc1 (stereo not given)	-22.4	-172.3	-106.9	-3.0	-2.2	-0.7	-55.1	.	.
CC1=CC(=O)C(C(C)C)=C/C1=N/OS(=O)(=O)c1ccccc1	100.2*	81.3*	-81.7	105.3*	26.8*	25.7	0.5	34.9	42.0*
C=CCn1c(SCc2c(C)noc2C)nc2ccccc2c1=O	58.3*	77.8*	15.6	16.2	-0.1	1.9	51.7*	59.8*	65.9*
CCN1CCN(Cc2ccc(NC(=O)c3ccc(C)c(NC(=O)C(=O)c4c[nH]c5ccccc45)c3)cc2C(F)(F)F)CC1	100.3*	95.3*	0.3	110.4*	-0.5	40.8*!	23.6	93.0*	30.8
COC(=O)c1cccc(NC(=O)NC(=O)c2ccc(Cl)cc2)c1	68.9*	85.9*	-33.5	7.9	0.3	0.8	2.9	42.8*	73.0*
COc1ccc(-c2sc3cc4c(cc3c2-c2ccc(OCCN3CCOCC3)cc2)OCO4)cc1	16.5	-25.7	-17.7	7.7	-0.4	12.2	.	.	.
COc1ccc(NC(=O)/C(Cl)=C(/Cl)S(=O)Cc2ccccc2Cl)cn1 (stereo not given)	98.3*	99.6*	-349.1	.	.	-0.2	98.1*	100.2*	1.5	697 NFkB conf=-109.5
CCc1ccc(CCC(=O)Nc2sc3c(c2C#N)CCCC3)o1	50.0*	55.6*	1.5	-15.6	-0.1	6.6	25.3	67.5*	83.1*
C/C=C(\C)C(=O)NCCN1C2=NC[C@H](Cc3ccccc3)N2C[C@@H]1Cc1ccc(OC)cc1	-17.8	-1.5	7.7	.	-1.6	-3.0	.	.	.
COc1ccccc1-c1nnc2sc(-c3ccc(N(C)C)cc3)nn12	68.6*	78.0*	-203.6	-0.5	0.4	9.6	47.0	67.7*	93.7*
O=C(Nc1ccc(-c2nc3ccccc3s2)c(O)c1)C1=COCCO1	-47.2	-241.7	-334.6	23.5	2.5	7.8	-71.8	.	.	697 NFkB conf=-133.7
Cc1ccsc1/C=N/NC(=O)c1cc(-c2ccncc2)nc2ccccc12	57.5*	58.2*	23.6	3.7	0.4	2.1	55.5*	59.6*	58.0*
COc1ccc2nc3oc(C(=O)NC4CCN(Cc5ccccc5)CC4)cc3cc2c1	98.2*	62.5*	-38.2	.	-0.1	-0.1	22.5	90.5*	20.4
SMILES	Mdm2 MdmX PPI	Jurkat NFkB inh	697 NFkB inh	Beta cell apopt	A1 inh	NTR1 ag	Jurkat NFkB conf	Mdm2 MdmX conf	Full FLuc ctr	others
CN(C)c1ccc(C(O)Cc2nc3ccccc3n2C)cc1 (stereo not given)	5.3	-107.4	-269.2	1.4	-1.4	0.5	.	.	.	697 NFkB conf=-289.4
COc1cc(/C=C2/SC(=Nc3ccc(O)cc3)NC2=O)ccc1O	74.1*	59.1*	-82.9	34.3	2.8	3.6	38.7	72.0*	68.2*
COc1ccccc1NC(=O)/C=C\c1ccco1	-2.9	-10.6	-3.9	-6.6	-3.1	-0.4	.	.	.
COc1ccc(C(=O)Nc2nc3ccccc3s2)c(OC)c1	100.3*	84.6*	68.8*	44.6	-6.1	3.2	91.1*	98.6*	52.1*	697 NFkB conf=60.0*
Cc1ccc(CCC(=O)Nc2ncc(Cc3cccc(Cl)c3Cl)s2)o1	68.9*	71.7*	-139.6	.	1.6	2.0	-0.1	66.5*	76.5*
C/C(=N\NC(=O)c1cccc(Br)c1)c1ccccn1	100.4*	91.9*	-94.9	104.9*	0.1	4.0	1.1	63.2*	50.5*
COC(=O)c1ccc(C)c(NS(=O)(=O)c2ccc3c(c2)OCCO3)c1	63.5*	58.0*	2.6	9.5	-0.7	0.4	51.9*	60.5*	78.1*
CCCCNc1c(-c2ccc(SC3CCCCC3)cc2)nc2ccccn12	-62.5	-177.7	-36.6	?	-7.8	16.0	-100.2	.	.
COc1ccccc1-c1nnc(Nc2nc3c(OC)cccc3s2)o1	58.9*	87.6*	-109.6	72.2	-10.1	-2.1	33.6	68.2*	72.3*
Cc1ccc(-n2nnc(-c3cc4ccccc4n3C)n2)cc1	-95.2	-151.8	-182.0	-3.5	-5.8	-0.6	-47.5	.	.
Cc1ccnc(NC(=O)Cn2c(=O)oc3ccccc32)c1	-12.1	0.7	18.3	-11.8	1.3	-0.1	.	.	.
